This is a sample that favours compounds with a hit; in the whole collection about 4.7% have one here.
D1 antag: Antagonist of Human D 1 Dopamine Receptor: qHTS; D(1A) dopamine receptor (Homo sapiens), P21728; HEK293 TREx D1 cells, calcium flux, dopamine EC80; stronger effect = lower value; activity change, negative = inhibition, % at 10 µM; 360,000 tested, 3.2% active; AID 504652, 2011; in the data active = activity change below about -30%
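Compound effects on dopamine-evoked calcium signalling were measured in tetracycline-induced HEK293 Trex D1 cells. Dopamine at EC80 followed a 180 s compound pre-read, and fluorescence was tracked kinetically for 180 s more.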
D1 agonist: Allosteric Agonists of the Human D1 Dopamine Receptor: qHTS; HEK293 T-REx D1 cells, calcium flux, agonist mode; activation, % at 2 µM; 360,000 tested, 1% active
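Agonism was scored from calcium flux recorded over 180 s (1 read/s) after pintool compound addition, following a 10-cycle baseline. Cells were inducible force-coupled HEK293 TREx D1, plated overnight at 30 C and loaded with no-wash calcium dye.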
D1 PAM: Potentiators of Human D1 Dopamine Receptor: qHTS; D(1A) dopamine receptor (Homo sapiens), P21728; HEK293 TREx D1 cells, calcium flux, dopamine EC20 potentiation; potentiation, % at 10 µM; 360,000 tested, 0.036% active; in the data active = potentiation above about 30%
TRHR ag: qHTS for Small Molecule Agonists and Allosteric Enhancers of Human TRH Receptor: Primary Screen for Agonists; TRHR cells, calcium flux fluo-8, FDSS agonist mode; activation, % at 2 µM; 360,000 tested, 0.18% active
Target sequence (P34981 whole entry, looked up): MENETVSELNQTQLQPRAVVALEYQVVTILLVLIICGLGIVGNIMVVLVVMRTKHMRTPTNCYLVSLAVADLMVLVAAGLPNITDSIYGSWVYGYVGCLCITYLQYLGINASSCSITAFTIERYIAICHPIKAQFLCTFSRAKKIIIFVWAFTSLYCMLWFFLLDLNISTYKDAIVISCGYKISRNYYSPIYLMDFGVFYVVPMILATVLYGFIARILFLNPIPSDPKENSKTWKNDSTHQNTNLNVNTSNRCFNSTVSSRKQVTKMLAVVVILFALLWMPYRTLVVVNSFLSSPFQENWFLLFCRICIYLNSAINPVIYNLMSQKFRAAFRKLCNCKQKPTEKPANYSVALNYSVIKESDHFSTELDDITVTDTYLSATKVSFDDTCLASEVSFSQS
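In this calcium-flux screen, cells bearing human TRHR are dye-loaded with fluo-8, baselined for 10 cycles, then exposed to library compounds; positive kinetic calcium responses during the agonist phase mark hits, with TRH as control.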
TRHR enhancer: qHTS for Small Molecule Agonists and Allosteric Enhancers of Human TRH Receptor: Primary Screen for Enhancers. Thyrotropin-releasing hormone receptor (Homo sapiens), P34981. TRHR cells, fluo-8 calcium fluorescence, EC20 TRH enhancement. enhancement, % at 2 µM. 360,000 tested, 0.66% active; in the data active = enhancement above about 30%
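TRHR-expressing cells loaded with fluo-8 calcium dye were read kinetically (ex 480/em 530) during compound addition, then stimulated with an EC20 of TRH (10 nM final). Enhancement of the Gq-mediated intracellular calcium response was scored.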
Each line names hits and unclear results; the compound was inactive in the other large screens. Rule as the data show it, unless noted: active = activation above about 30%; inactive = the rest.

O=C(CSCc1c(Cl)cccc1Cl)NCc1ccco1	D1 antag -31.0
Cc1cccc(N(C)C(=O)C2CCN(S(=O)(=O)c3cccc4nonc34)CC2)c1	none
Cc1ccc(/C=N/N(C)C2=NS(=O)(=O)c3ccccc32)o1	D1 antag -43.1
Cc1ccc(N/C(N)=N/c2nc(C)cc(C)n2)cc1	D1 antag -74
Cc1ccc(C)c(N2CCN(CCCNC(=O)c3cnn(-c4ccccc4Cl)c3C3CCN(C(=O)OC(C)(C)C)CC3)CC2)c1	none
CCC(=O)NNc1nc2c(F)cc(F)cc2s1	D1 antag -35
CC1=C(C(=O)OCc2ccccc2)C(c2cccc3ccccc23)NC(=O)N1CCCC(=O)O (configuration not stated)	D1 antag -39.2
CC(Sc1nnc(-c2cccnc2)n1N)C(=O)N1CCOCC1 (configuration not stated)	none
CCOC(=O)c1nnn(-c2nonc2N)c1-c1ccccc1	D1 antag -44
O=C(Nc1ccc2ncccc2c1)c1cccc(Br)c1	none
CCc1ccccc1NC(=O)Nc1cccc(F)c1	D1 antag -42
CN(C)C(CNC(=O)c1cnc(Cl)c(Cl)c1)c1ccccc1 (configuration not stated)	none
COc1ccc(Nc2ccc(N3C(=O)CCCC3=O)cc2[N+](=O)[O-])cc1OC	none
Cc1c(C(=O)N2CCCCC2)c(S(=O)(=O)N2CCN(c3ccc(F)cc3)CC2)c(C)n1C	none
COc1ccc(-c2cn3nc(N4CCC(C(=O)Nc5cc(Cl)ccc5OC)CC4)sc3n2)cc1	none
CCc1c(C)sc(NC(=O)c2cc(C(C)C)on2)c1C#N	D1 antag -32.5
CC(C)CNS(=O)(=O)c1ccc(CCC(=O)N2CCN(c3ccc(F)cc3)CC2)cc1	D1 antag -32
O=C(CCCN1C(=O)c2cccnc2C1=O)Nc1ccc(Br)cc1	D1 antag -55.2
CCN(CC)CCN(C(=O)c1ccc(C(=O)c2ccccc2)cc1)c1nc2cc3c(cc2s1)OCO3	none
CCN(CC)CCCn1c2c(c(SCC(=O)Nc3nccs3)nc1=O)CCC2	D1 antag -56
O=C(CSc1nc(=O)[nH]c2c1CCC2)Nc1cc(C(F)(F)F)ccc1Cl	none (no result: D1 antag)
CCN1CCN(c2oc(/C=C/c3ccccc3OC)nc2C#N)CC1	none
O=C(Nc1ccc(Br)cc1)N1CCCCCC1	D1 antag -50
COCCn1c(C)cc(O)c(C(c2ccccc2)N2CCN(c3ccccc3)CC2)c1=O (configuration not stated)	none
COc1ccc(NC(=O)/C(C#N)=C/c2c(C)nn(-c3ccc(F)cc3)c2Cl)cc1OC	D1 antag -32
O=C(CCNS(=O)(=O)c1cccs1)Nc1nccs1	D1 antag -31.9
CN(CC(=O)NCc1ccccc1)Cc1ccc(Cl)cc1	TRHR enhancer 33.3
COc1ccc(NC(=O)CSc2oc(-c3ccc(C)cc3)nc2S(=O)(=O)c2ccc(C)cc2)c(OC)c1	none
O=C1CC(c2ccccc2)Cc2[nH]c(=O)c(-c3nc(-c4cccc(Cl)c4)cs3)cc21 (configuration not stated)	none
CCCCNS(=O)(=O)c1ccc(S(=O)(=O)N2CCC3(CC2)OCCO3)cc1	D1 antag -45.8
CCC(C(=O)Nc1cccc(C#N)c1)n1nc(-c2ccccc2)ccc1=O (configuration not stated)	none
CN(C(=O)CSc1nc(C2CCCC2)nc2c1c(=O)n(C)c(=O)n2C)c1ccccc1	none
O=C(CCC(=O)N1CC2CCCN2c2ccccc21)NCc1ccccc1F (configuration not stated)	none
CCc1nc(-c2ccccc2)cc(=O)[nH]1	none
Cn1ccc2c(OCC(=O)Nc3ccc(OC(F)(F)F)cc3)cccc2c1=O	none (no result: D1 antag)
CCOC(=O)c1ccc(COC(=O)CNS(=O)(=O)c2ccccc2)cc1	D1 antag -33
Cc1ccc(N/C=C(\[N+](=O)[O-])S(=O)(=O)c2ccccc2)cc1	TRHR enhancer 30.6
COc1ccccc1NC(=S)N(CCCN(C)C)Cc1cc2cc3c(cc2[nH]c1=O)OCO3	none

Screening data (PubChem)
